From PubChem BioAssay AID720519 (National Center for Advancing Translational Sciences (NCATS), 2013)
Results filed as inconclusive are left out. A number with no mark means an inactive call. The call rests on the fitted dose curve; in most records, active means well fitted activation curve with a large enough effect; inconclusive means small, poorly fitted or top-dose-only effect; inactive means flat fitted curve, though single readings scatter.

Assay: qHTS for Inhibitors of Cell Surface uPA Generation: Confirmatory Assay for Cherry-picked Compounds; further: 0% is about no effect
Settings: cell surface uPA activity generation, qHTS confirmation; series mostly up to 115 µM; inhibition: at the top concentration
Method in brief: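 RAW 264.7 cells at 4000/well, incubated overnight, then treated with compounds. After 24 h at 37 C, viability was read by ATPlite luminescence. An increase in signal indicates blocked uPA-dependent LF entry.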

Row | SMILES | inhibition
1 | O=C1C=C(NNC(=O)c2ccncc2)CC(c2ccccc2)C1 (centres undefined) | -1.37%
2 | Fc1cccc(Cl)c1CSc1ccc(-c2cccnc2)nn1 | -2.62%
3 | COc1ccc(S(=O)(=O)N2CCOCC2)cc1NC(=O)CN1C(=O)NC2(CCCC2)C1=O | -1.23%
4 | C=CCn1c(SCCN2C(=O)c3ccccc3C2=O)nc2scc(-c3ccc(F)cc3)c2c1=O | 5.25%
5 | COc1ccc(C2NC(=O)CCC2[N+](=O)[O-])c(OC)c1OC (centres undefined) | -2.72%
6 | CCS(=O)(=O)N1CCC(C(=O)NCc2ccc(OC)cc2OC)CC1 | 0.281%
7 | O=C(Nn1cnnc1)c1ccc(Cl)c(Cl)c1 | -0.701%
8 | O=C(O)c1cc(N=Nc2c(O)[nH]c3ccc([N+](=O)[O-])cc23)ccc1Cl | -0.969%
9 | Cc1cc(C)n(CCCNC(=O)c2ccc(C)o2)n1 | -2.18%
10 | CCCCn1c(-c2cccnc2)nc2cc3[nH]c(=O)c(C(C)C)nc3cc21 | 4.78%
11 | CCCCOc1ccc(S(=O)(=O)N2CCCCC2)cc1 | -1.94%
12 | Cc1noc(C)c1COc1ccc(C(=O)O)cc1 | -1.22%
13 | Cc1cccc(C(=O)Nc2cc(=O)n(C)c(=O)n2C)c1 | -2.43%
14 | CC1CCN(C2=C(NS(=O)(=O)c3ccc(Br)cc3)C(=O)c3ccccc3C2=O)CC1 | -3.41%
15 | CC1CCCN(C(=O)c2ccc(CNc3c(N4CCCCC4)c(=O)c3=O)cc2)C1 (centres undefined) | 0.63%
16 | O=C(C1CCN(c2nnc(N3CCCC3=O)s2)CC1)N1CCN(c2cccc(C(F)(F)F)c2)CC1 | -2.97%
17 | Oc1c(N=NC(=S)Nc2ccccc2F)c2ccccc2n1Cc1ccccc1Cl | -0.999%
18 | O=C1CC(/C=C/c2ccc(Cl)cc2)=Nc2ccccc2N1 | -2.63%
19 | Cc1oc(-c2ccccc2F)nc1CS(=O)(=O)CC(=O)NC1CCCC(C)C1C (centres undefined) | -0.805%
20 | O=C(NNC(=O)c1cccnc1)c1ccncc1 | -1.17%

Row | SMILES | inhibition
21 | O=C(NNC(=O)c1ccc2ccccc2c1)Nc1ccc(F)cc1 | 3.61%
22 | O=C(NCC1CCCO1)c1c(O)c2cccc3c2n(c1=O)CCC3 (centres undefined) | -3.48%
23 | CCC(NC(=O)Cc1c(C)c2c(cc(C)c3c(C)c(C)oc32)oc1=O)C(=O)O (centres undefined) | -3.68%
24 | CN(CC(=O)N(C)CC(=O)Nc1c(Cl)cccc1Cl)Cc1ccccc1F | 0.804%
25 | O=C(COC(=O)c1ccc2ncsc2c1)NCc1cccc(Cl)c1 | -3.9%
26 | CC(C)(O)C#Cc1ccc(C(=O)N2CCCC(CCC(=O)NCc3ccccc3F)C2)cc1 (centres undefined) | -2.55%
27 | Cc1ccnc(N2CCN(C(=O)CSc3nc4ccccc4nc3N3CCC(C)CC3)CC2)c1 | -3.35%
28 | COCCn1nnnc1C(C(C)C)N1CCCC(C)C1 (centres undefined) | 1.8%
29 | NC(=O)CC(NC(=O)Cc1cccc2ccccc12)c1ccc(N2CCN(c3ccccc3)CC2)c([N+](=O)[O-])c1 (centres undefined) | 0.273%
30 | C/C(=N\NC(=S)NC(C)C)c1ccc(Cl)s1 | -2.05%
31 | Cc1nc(NC2CCCCC2)c2nnn(Cc3ccccc3Cl)c2n1 | -0.678%
32 | O=C(NNC(=O)c1ncc(Cl)c(Cl)c1Cl)c1ccc(F)cc1 | 1.74%
33 | O=C(NC(=S)Nc1c(F)cc(F)cc1Br)c1ccc2c(c1)OCCO2 | 0.29%
34 | O=C(CCS(=O)(=O)c1ccc2c(c1)NC(=O)CS2)NCc1cccs1 | 0.665%
35 | COc1ccc(C2=NOC(CNC(N)=S)C2)cc1 (centres undefined) | -3.56%
36 | Cc1cc(N)n(Cc2ccc(Cl)cc2)n1 | -1.76%
37 | CCN(CC)c1c([N+](=O)[O-])c(=O)sc2ccccc12 | -1.46%
38 | COc1ccc(/C=C/C(=O)Nc2ccccc2Cl)cc1S(=O)(=O)N1CCOCC1 | -1.84%
39 | CCN(CC)c1ccc(C=NCCc2ccc(S(N)(=O)=O)cc2)cc1 | -1.84%
